# Assay results as given in PubChem BioAssay (NCATS).
# Records with an inconclusive call do not appear. Where a call stands in place of a potency, no number is given. Unmarked numbers belong to inactive results. Activity calls are given as the source filed them. Calls come from the whole dose curve; as a rule, active = well fitted cell-killing curve with a large enough effect; inconclusive = small, poorly fitted or top-dose-only effect, or effect the other way; inactive = no such curve, though single readings can be large or run the other way.
# Columns and labels:
# [1] = Viability qHTS for spleen associated tyrosine kinase inhibitor (SYKi) naive MV4-11 cells (AID 1963823); note: nearly all actives have a fitted effect of over 40% in size
# In short: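 qHTS, SYK inhibitor-naive MV4-11; 500 cells/well; 72 hr compound exposure, 37 C; CellTiter-Glo added, 10 min RT; luminescence read.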
# [2] = Viability qHTS for spleen associated tyrosine kinase inhibitor (SYKi) drug resistant MV4-11 cells (AID 1963824); note: nearly all actives have a fitted effect of over 35% in size
# In short: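 CellTiter-Glo luminescence, read 10 min after reagent addition, reports viability after a 72 hr compound exposure. Cells are an MV4-11 line made resistant to SYK inhibition, seeded at 500 per well onto compound-containing plates.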
# Potency is the fitted concentration of half-maximal effect.
SMILES,Potency [1],Potency [2],viability (% of control) [1],"viability, % of control [2]"
CC(C)C(=O)OC[C@H]1O[C@@H](n2ccc(N)nc2=O)[C@](C)(F)[C@@H]1OC(=O)C(C)C,inactive,inactive,–,–
COc1ccc(-c2ccc3c(N4CCOCC4)nc(N4CC(C)OC(C)C4)nc3n2)cc1CO (stereo not given),291 nM (active),1030 nM (active),–,–
C/C(=C\CCC(C)(O)c1ccc(C)cc1)C(=O)O (stereo not given),inactive,inactive,–,–
O=C1[C@H](O[C@@H]2O[C@H](CO)[C@@H](O)[C@H](O)[C@H]2O)Oc2ccccc2N1O,inactive,inactive,–,–
C=C1CC[C@@H]2C(C)(C)CCC[C@@]2(C)[C@@H]1CC/C(=C/C(=O)OC)COC(C)=O,inactive,inactive,–,–
COC(=O)C1=COC(OC2OC(CO)C(O)C(O)C2O)C2C(C)C(OC(=O)/C=C/c3ccc(O)cc3)C(O)C12 (stereo not given),inactive,inactive,–,–
C=C(C(=O)O)C1CCC(C)C2CCC(=O)OC2(C)C1 (stereo not given),inactive,20600 nM (active),–,–
C[C@@H](CC[C@@H]1[C@@]2(C)CCCC(C)(C)C2CC[C@@]1(C)O)CC(=O)O (stereo not given in full),inactive,inactive,–,–
NC(=O)c1ccc(OCC2NC(=O)C3CCCN3C2=O)cc1 (stereo not given),inactive,inactive,–,–
CC1NC(=O)CNC(=O)C(C(C)C)NC(=O)C2CCCN2C(=O)C(C(C)C)NC(=O)C(Cc2c[nH]c3ccccc23)NC1=O (stereo not given),inactive,inactive,–,–
COc1ccc(/C=C/C(=O)O[C@H]2[C@@H]3C=CO[C@@H](O[C@@H]4O[C@H](CO)[C@@H](O)[C@H](O)[C@H]4O)[C@@H]3[C@@]3(CO)O[C@@H]23)cc1O,inactive,inactive,–,–
C=C1C(=O)O[C@@H]2C3=C(C)CCC[C@]3(C)CC[C@@]12O,1640 nM (active),731 nM (active),–,–
COc1ccc2cc(C(C)C(=O)Oc3ccc(C(N)=S)cc3)ccc2c1 (stereo not given),inactive,inactive,–,–
CN(C)CCNC(=O)c1cccn2c(=O)c3cc4ccccc4cc3nc12,299 nM (active),422 nM (active),–,–
Cc1ccc(C)c(NC(=O)CNS(=O)(=O)c2ccc3[nH]c(=O)oc3c2)c1,inactive,inactive,–,–
CC(C)=CCC[C@](C)(O[C@@H]1O[C@H](CO[C@@H]2O[C@H](CO)[C@@H](O)[C@H](O)[C@H]2O)[C@@H](O)[C@H](O)[C@H]1O)C1CC[C@]2(C)[C@@H]1[C@H](O)CC1[C@@]3(C)CC[C@H](O[C@@H]4O[C@H](CO)[C@@H](O)[C@H](O)[C@H]4O[C@@H]4O[C@H](CO)[C@@H](O)[C@H](O)[C@H]4O)C(C)(C)[C@@H]3CC[C@]12C (stereo not given in full),–,–,64.5% [at 9.25 µM],69.6% [at 9.25 µM]
CC(C)C(CO)Nc1nc(Nc2cc(N)cc(Cl)c2)c2ncn(C(C)C)c2n1 (stereo not given),517 nM (active),820 nM (active),–,–
CN[C@@H]1[C@@H](O)[C@@H](O[C@@H]2[C@@H](O)[C@H](O[C@H]3O[C@H](CN)[C@@H](O)[C@H](O)[C@H]3O)[C@@H](N)C[C@H]2NC(=O)[C@@H](O)CN)OC[C@]1(C)O,inactive,inactive,–,–
OC[C@H]1O[C@@H](Oc2ccccc2)[C@H](O)[C@@H](O)[C@@H]1O,inactive,inactive,–,–
CO[C@H]1[C@@H](O)[C@H](O[C@H]2CC[C@@]3(C)C(CCC4C3CC[C@]35COC6(COC(=O)C6)C3CCC45O)C2)O[C@@H](C)[C@@H]1OC1OC(CO)C(OC2OC(CO)C(O)C(O)C2O)C(O)C1O (stereo not given in full),1230 nM (active),1100 nM (active),–,–
CN(CCc1ccc(Nc2ncc(-c3cccnc3)s2)cc1)Cc1ccccc1,366 nM (active),651 nM (active),–,–
COc1cc(C2Oc3c(OC)cc(/C=C/C(=O)OC[C@H]4O[C@@H](OC(C)(C)C(=O)O)[C@H](O)[C@@H](O)[C@@H]4O)cc3C2CO)ccc1O (stereo not given in full),inactive,inactive,–,–
C=C1C(O)C(O)C2(CC3C(C)=CCC4C(C)(C(=O)O)CCCC34C)OC2C1O (stereo not given),inactive,inactive,–,–
CC1=CC[C@]2(C(=O)O[C@@H]3O[C@H](CO[C@@H]4O[C@H](CO)[C@@H](O[C@@H]5O[C@@H](C)[C@H](O)[C@@H](O)[C@H]5O)[C@H](O)[C@H]4O)[C@@H](O)[C@H](O)[C@H]3O)CC[C@]3(C)C(CCC4[C@@]5(C)C[C@@H](O)[C@H](O)[C@@](C)(CO)C5CC[C@]43C)C2C1C (stereo not given in full),–,–,78.2% [at 9.25 µM],86.5% [at 9.25 µM]
CC(=O)O[C@H]1C[C@@H](O)C(C)(C)C2C[C@@H](OC(C)=O)[C@]3(C)C(CC[C@@]4(C)[C@H](c5ccoc5)OC(=O)[C@H]5O[C@]543)[C@]21C (stereo not given in full),inactive,inactive,–,–
